Test results as given in PubChem BioAssay (NCATS).
Inconclusive results are not listed. The source made the active and inactive calls. Calls come from the whole dose curve; as a rule, active = well fitted inhibition curve with a large enough effect; inconclusive = small, poorly fitted or top-dose-only effect; inactive = flat fitted curve, though single readings scatter.

Key:
Test in all cases: qHTS profiling for inhibitors of Plasmodium falciparum proliferation (AID 504749); note: nearly all actives have a fitted effect of over 60% in size
Details in all cases: P. falciparum in erythrocytes, SYBR Green DNA, 72 h; series mostly up to 28.7 µM
CP238 = test system: CP238
In short: (§1)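 P. falciparum-infected erythrocytes (0.3% parasitemia, 2.5% hematocrit final) were exposed to compounds for 72 h at 37 C in 5% CO2, then lysed with SYBR Green buffer overnight at room temperature; parasite DNA fluorescence was normalized to artemisinin and DMSO controls.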

CP247 = test system: CP247
In short: as §1

CP250 = test system: CP250
In short: as §1

CP252 = test system: CP252
In short: as §1

CP256 = test system: CP256
In short: as §1

CP260 = test system: CP260
In short: as §1

CP262 = test system: CP262
In short: as §1

CP265 = test system: CP265
In short: as §1

CP266 = test system: CP266
In short: as §1

CP268 = test system: CP268
In short: as §1

CP269 = test system: CP269
In short: as §1

CP286 = test system: CP286
In short: as §1

CP291 = test system: CP291
In short: as §1

CP297 = test system: CP297
In short: as §1

CP305 = test system: CP305
In short: as §1

CP315 = test system: CP315
In short: as §1

CP325 = test system: CP325
In short: as §1

CP329 = test system: CP329
In short: as §1

CP335 = test system: CP335
In short: as §1

DFO2036 = test system: DFO2036
In short: as §1

DIV14 = test system: DIV14
In short: as §1

DIV17 = test system: DIV17
In short: as §1

Dd2 = test system: Dd2
In short: as §1

ECU = test system: ECU
In short: as §1

FAB9 = test system: FAB9
In short: as §1

GB4 = test system: GB4
In short: as §1

HB3 = test system: HB3
In short: as §1

ICS = test system: ICS
In short: as §1

JCK = test system: JCK
In short: as §1

N140 = test system: N140
In short: as §1

P93_24 = test system: P93_24
In short: as §1

P94_40 = test system: P94_40
In short: as §1

PAD = test system: PAD
In short: as §1

PC15 = test system: PC15
In short: as §1

PC26 = test system: PC26
In short: as §1

PC49 = test system: PC49
In short: as §1

SC27B = test system: SC27B
In short: as §1

TAB109 = test system: TAB109
In short: as §1

TAB113 = test system: TAB113
In short: as §1

TAB165 = test system: TAB165
In short: as §1

W2 = test system: W2
In short: as §1

Measured: Potency

Cc1cn([C@H]2C[C@H](N=[N+]=[N-])[C@H](CO)O2)c(=O)[nH]c1=O
inactive: all assays above
